# Assay results as given in PubChem BioAssay.
# Several values for one entry are separate records, joined by “and”; a condition that tells them apart may be missing. Equal entries are not always repeated. Unmarked numbers belong to inactive results. Inconclusive results are not listed. Activity calls are given as the source filed them.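 How the source made its calls, unless noted: active means GFP signal above the screen-wide mean plus 3 SD, that is over about 124.5% of the solvent control; inconclusive means no reading because the compound's own fluorescence disturbed strain identification; inactive means the rest.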 Peptide text beside a SMILES is read from it.
# What was measured:
# [1] = yeast AGP1-GFP level changes, GLN3 branch – cell-based, multiplex flow cytometry, S. cerevisiae, primary screen (AID 1887); conditions: 3 h, at 10 µM, active compounds read high;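 further: AGP1-GFP fusion strain of S. cerevisiae within a five-strain barcoded multiplex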
# [2] = target: Beta-2 adrenergic receptor (Homo sapiens) (UniProt P07550); assay: agonist-induced loss of surface beta2AR – cell-based, FAP fluorogen, flow cytometry, validation set, pilot screen (AID 504459;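 active means percent response above 42, roughly 3 SD of non-fluorescent test compounds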;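 further: agonist-driven loss of surface beta2AR via internalization measured by FAP dye flow cytometry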); conditions: Am2.2-beta2AR cells, at 10 µM, active compounds read high
# Sequence of Beta-2 adrenergic receptor (Homo sapiens) (P07550 whole entry, looked up): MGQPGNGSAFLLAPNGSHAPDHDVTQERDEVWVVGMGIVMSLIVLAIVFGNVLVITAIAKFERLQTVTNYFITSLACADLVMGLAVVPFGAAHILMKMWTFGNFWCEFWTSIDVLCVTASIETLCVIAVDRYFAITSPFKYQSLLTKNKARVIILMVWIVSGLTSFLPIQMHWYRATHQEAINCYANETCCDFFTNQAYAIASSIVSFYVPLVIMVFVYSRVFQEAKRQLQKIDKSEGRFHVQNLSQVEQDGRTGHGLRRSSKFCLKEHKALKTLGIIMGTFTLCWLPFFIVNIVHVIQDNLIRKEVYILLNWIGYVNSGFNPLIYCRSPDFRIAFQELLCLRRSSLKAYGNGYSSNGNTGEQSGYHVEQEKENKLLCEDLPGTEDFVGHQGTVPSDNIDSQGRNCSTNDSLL
# [3] = TOR pathway reporter MEP2-GFP, retest of hits – S. cerevisiae, flow cytometry GFP, cherry picks, confirmation (AID 2272;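 active means GFP response above 150% of the DMSO control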;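 further: ratio of well signal to plate DMSO mean so 100% equals DMSO level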); conditions: S. cerevisiae MEP2-GFP strain, 3 h, at 10 µM, active compounds read high
# [4] = yeast AGP1-GFP fluorescence change, single-dose – cell-based, flow cytometry, S. cerevisiae, cherry picks, confirmation (AID 2273;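 active means GFP response above 150% of the DMSO level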;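 further: median GFP channel fluorescence over the whole cell population gate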); conditions: S. cerevisiae AGP1-GFP strain, 3 h, at 10 µM
smiles,measurement,setting,value
[N-]=[N+]=NC1C[C@H](n2ccc(=O)[nH]c2=O)O[C@@H]1CO (some centres undefined),"GFP response, % of DMSO",[1],104%
COc1ccc(Cc2nccc3cc(OC)c(OC)cc23)cc1OC,"GFP response, % of DMSO",[1],99.5%
same,response,[2],20.1%
C[N+]1(C)[C@@H]2CC(OC(=O)[C@H](CO)c3ccccc3)C[C@H]1[C@@H]1O[C@@H]12 (some centres undefined),"GFP response, % of DMSO",[1],99.6% and 104%
same,response,[2],4.9% and -6.87%
Cc1cccc(C)c1NC1=NCCCS1,"GFP response, % of DMSO",[1],91.8%
O=c1[nH]c2ccccc2n1CCCN1CCC(n2c(=O)[nH]c3cc(Cl)ccc32)CC1,"GFP response, % of DMSO",[1],101%
same,response,[2],2.71%
C[C@@H]1O[C@@H](O[C@H]2C[C@@H](O)[C@]3(CO)[C@H]4[C@H](O)C[C@]5(C)[C@@H](C6=CC(=O)OC6)CC[C@]5(O)[C@@H]4CC[C@]3(O)C2)[C@H](O)[C@H](O)[C@H]1O,"GFP response, % of DMSO",[1],116%
same,response,[2],-22.9%
O=C1CC[C@@]2(O)[C@H]3Cc4ccc(O)c5c4[C@@]2(CCN3CC2CC2)[C@H]1O5,"GFP response, % of DMSO",[1],96.1%
same,response,[2],-8.64%
Cc1cc(Cl)ccc1OC(C)C(=O)O (centres undefined),"GFP response, % of DMSO",[1],87.3%
same,response,[2],-8.83%
NCCc1c[nH]c2ccc(F)cc12,"GFP response, % of DMSO",[1],100%
same,response,[2],1.11%
NCC1(c2ccc3c(c2)OCCO3)CCCC1,"GFP response, % of DMSO",[1],91.3%
CC(C)(C)NCC(O)c1cc(Cl)c(N)c(Cl)c1 (centres undefined),"GFP response, % of DMSO",[1],91.4%
CC(C)C[C@H](NC(=O)[C@@H]1CCCN1C(=O)[C@@H](N)Cc1ccc(O)cc1)C(=O)NCC(N)=O (H-YPLG-NH2),"GFP response, % of DMSO",[1],103%
CC(C)[C@H]1C(=O)N2CCC[C@H]2[C@]2(O)O[C@](NC(=O)[C@@H]3C=C4c5cccc6[nH]cc(c56)C[C@H]4N(C)C3)(C(C)C)C(=O)N12,"GFP response, % of DMSO",[1],118%
same,response,[2],-24.6%
O=C(O)CCCc1ccc(N(CCCl)CCCl)cc1,"GFP response, % of DMSO",[1],97.6%
CN(C)[C@@H]1C(=O)C(C(N)=O)=C(O)[C@@]2(O)C(=O)C3=C(O)c4c(O)cccc4[C@@](C)(O)[C@H]3[C@H](O)[C@@H]12,"GFP response, % of DMSO",[1],103%
CCN(CC)CCOC(=O)C(O)(c1ccccc1)c1ccccc1,"GFP response, % of DMSO",[1],94.5%
same,response,[2],10.4%
CCNC(=S)N(C)CCc1cc2c(c(OC)c1C=C1C(=O)N(C)C(=O)N(C)C1=O)OCO2,"GFP response, % of DMSO",[1],96.1%
CN1C(=O)CN=C(c2ccc(Cl)cc2)c2cc(Cl)ccc21,"GFP response, % of DMSO",[1],92.2%
same,response,[2],-17.9%
CC[C@@H](CO)NC(=O)[C@@H]1C=C2c3cccc4c3c(cn4C)C[C@H]2N(C)C1,"GFP response, % of DMSO",[1],94.5%
S=C1NCCN1,"GFP response, % of DMSO",[1],99.6%
Cc1ccc(/C=C2/C(=O)NC(=O)N(C)C2=O)cc1,"GFP response, % of DMSO",[1],93.6%
O=C(CCCN1CCC2(CC1)C(=O)NCN2c1ccccc1)c1ccc(F)cc1,"GFP response, % of DMSO",[1],113%
same,response,[2],-35.8%
Cc1cc(Cl)ccc1OCC(=O)O,"GFP response, % of DMSO",[1],103%
CCN(CC)C(=O)N[C@H]1C[C@@H]2c3cccc4[nH]cc(c34)C[C@H]2N(C)C1,"GFP response, % of DMSO",[1],98.6%
same,response,[2],-25%
COC1=CC(=O)OC(/C=C/c2ccccc2)C1 (centres undefined),"GFP response, % of DMSO",[1],103%
C[C@H]1CCC/C=C/C2C[C@H](O)CC2[C@H](O)/C=C/C(=O)O1 (some centres undefined),"GFP response, % of DMSO",[1],102%
same,response,[2],28.3%
c1ccc(Cn2ccnc2)cc1,"GFP response, % of DMSO",[1],98.2%
COc1ccc2c(c1)CC1(CN2C)C(=O)NC(=O)N(CCc2ccccc2)C1=O (centres undefined),"GFP response, % of DMSO",[1],97.8%
same,response,[2],-3.63%
CC(=O)[C@H]1CC[C@H]2[C@@H]3CC[C@H]4C[C@H](O)CC[C@]4(C)[C@H]3C(=O)C[C@]12C,"GFP response, % of DMSO",[1],90.4%
C[N+]1(C)CCN(c2ccccc2)CC1,"GFP response, % of DMSO",[1],96.6%
CN[C@H]1C[C@H]2O[C@@](C)([C@H]1OC)n1c3ccccc3c3c4c(c5c6ccccc6n2c5c31)C(=O)NC4,"GFP response, % of DMSO",[1],90.8%
same,response,[2],12%
COc1ccc(C(=O)N2CCCC2=O)cc1,"GFP response, % of DMSO",[1],117%
same,response,[2],-0.27%
CN[C@H](C)[C@H](O)c1ccccc1,"GFP response, % of DMSO",[1],101%
same,response,[2],-9.17%
Cc1ccc2c(c1)C1CN(C)CCC1N2C(=O)Nc1cccc(Cl)c1 (centres undefined),"GFP response, % of DMSO",[1],102%
CC[N+]1(C)CCCC(OC(=O)C(O)(c2ccccc2)c2ccccc2)C1 (centres undefined),"GFP response, % of DMSO",[1],119%
same,response,[2],-15.3%
C[C@H]1CCC[C@H](O)CCCCCc2cc(O)cc(O)c2C(=O)O1,"GFP response, % of DMSO",[1],105%
CC(=O)C1=C(C)OC(N)=C(C(=O)OC(C)C)C12C(=O)Nc1ccccc12 (centres undefined),"GFP response, % of DMSO",[1],101%
COc1ccc(OC)c(C(O)C(C)N)c1 (centres undefined),"GFP response, % of DMSO",[1],98.3%
same,response,[2],-5.54%
CC(C)[C@@]1(NC(=O)[C@@H]2C[C@@H]3c4cccc5[nH]cc(c45)C[C@H]3N(C)C2)O[C@@]2(O)[C@@H]3CCCN3C(=O)[C@H](Cc3ccccc3)N2C1=O,response,[2],-14.6%
O=C(O)c1[nH]c(=O)[nH]c(=O)c1F,GFP response vs DMSO,[3],101%
same,"GFP response, % of DMSO",[4],102%
Cc1ccc(/C=C2\C(=O)NC(=O)N(CC3CCCO3)C2=O)s1 (centres undefined),GFP response vs DMSO,[3],92%
same,"GFP response, % of DMSO",[4],92.1%
O=C1/C(=C\c2ccc(Cl)c(Cl)c2)N2CCC1CC2,GFP response vs DMSO,[3],92.6%
same,"GFP response, % of DMSO",[4],95.5%
CN1CCN(c2ccc([N+](=O)[O-])c(Sc3ccccn3)c2)CC1,GFP response vs DMSO,[3],105%
same,"GFP response, % of DMSO",[4],98%
O=c1[nH]c(=S)n(-c2ccccc2)c(O)c1/C=N/N1CCOCC1,GFP response vs DMSO,[3],99%
same,"GFP response, % of DMSO",[4],99.8%
Nc1ccc(N=Nc2ccccc2)cc1,GFP response vs DMSO,[3],103%
same,"GFP response, % of DMSO",[4],93.4%
O=c1[nH]c(=O)n(Cc2ccc(F)cc2)c(O)c1C=NCCN1CCCCC1,GFP response vs DMSO,[3],101%
same,"GFP response, % of DMSO",[4],102%
CC12CN3CC(C)(CN(C1)C3c1cccnc1)C2=O (centres undefined),response,[2],1.06%
CCN(CC)c1ccc(C=C2C(=O)NC(=S)NC2=O)cc1,GFP response vs DMSO,[3],95.2%
same,"GFP response, % of DMSO",[4],100%
COc1ccc(N2C(=O)/C(=C/c3ccco3)C(=O)NC2=S)cc1,GFP response vs DMSO,[3],100%
same,"GFP response, % of DMSO",[4],100%
O=C1C=Cc2ccccc2C1=O,response,[2],-20.4%
CN1C(=O)NC(=O)/C(=C\C=C\c2ccccc2[N+](=O)[O-])C1=O,GFP response vs DMSO,[3],105%
same,"GFP response, % of DMSO",[4],108%
C#CCOc1cc(C2C3=C(COC3=O)Nc3cc4c(cc32)OCO4)ccc1OC (centres undefined),GFP response vs DMSO,[3],117%
same,"GFP response, % of DMSO",[4],103%
N#CC(C#N)=NNc1ccc(-n2ccc(C(F)(F)F)n2)cc1,GFP response vs DMSO,[3],114%
same,"GFP response, % of DMSO",[4],102%
O=C1NC(=O)N(Cc2ccco2)C(=O)/C1=C/c1ccc(-c2cccc([N+](=O)[O-])c2)o1,GFP response vs DMSO,[3],94.7%
same,"GFP response, % of DMSO",[4],90.9%
O=C(O)c1nn(Cc2ccc(Cl)cc2Cl)c2ccccc12,GFP response vs DMSO,[3],100%
same,"GFP response, % of DMSO",[4],99.2%
CCOC(=O)c1cncn1C(C)c1ccccc1 (centres undefined),"GFP response, % of DMSO",[1],95%
same,response,[2],-9.36%
Nc1ccc2ccc3cccc[n+]3c2c1,GFP response vs DMSO,[3],257% (active)
same,"GFP response, % of DMSO",[4],110%
CCN(CC)c1ccc(/C=C/[N+](=O)[O-])cc1,GFP response vs DMSO,[3],108%
same,"GFP response, % of DMSO",[4],96.7%
O=C1NC(=O)N(c2ccccc2)C(=O)/C1=C\c1ccc([N+](=O)[O-])o1,GFP response vs DMSO,[3],108%
same,"GFP response, % of DMSO",[4],104%
Cc1cccn2c(NCC3CCCO3)c(C(C)C)nc12 (centres undefined),GFP response vs DMSO,[3],104%
same,"GFP response, % of DMSO",[4],105%
CCOC(=O)C1=C(C)OC(N)=C(C(=O)OCC)[C@@]12C(=O)N(CC(N)=O)c1ccccc12,response,[2],-10.5%
CCOC(=O)C(C)Oc1cc(C)cc2oc(=O)c3c(c12)CCCC3 (centres undefined),response,[2],1.66%
C=CC1CN2CCC1CC2[C@@H](OC(=O)c1ccc(OC)cc1)c1ccnc2ccccc12 (some centres undefined),response,[2],1.66%
O=c1oc2ccccc2c(O)c1[C@H]1c2ccc(O)cc2Oc2c1c(=O)oc1ccccc21,GFP response vs DMSO,[3],102%
same,"GFP response, % of DMSO",[4],90.4%
CN1C(=O)C(=Cc2ccc(Sc3ccccc3)o2)C(=O)N(C)C1=S,GFP response vs DMSO,[3],106%
same,"GFP response, % of DMSO",[4],99.3%
Fc1ccc(C(OCCN2CCCC2)c2ccc(Br)cc2)cc1 (centres undefined),response,[2],11.4%
O=C1NC(=O)C(=Cc2ccc(Sc3ccccc3)o2)C(=O)N1,GFP response vs DMSO,[3],92%
same,"GFP response, % of DMSO",[4],83.6%
O=C1NC(=O)N(Cc2ccco2)C(=O)/C1=C\c1ccc(-c2ccc(F)cc2)o1,GFP response vs DMSO,[3],99.3%
same,"GFP response, % of DMSO",[4],100%
CCNC(=O)[C@H]1O[C@@H](n2cnc3c(N)ncnc32)[C@H](O)[C@@H]1O,"GFP response, % of DMSO",[1],91.5%
same,response,[2],0.15%
N#CC(C#N)=Cc1ccc(N2CCCC2)cc1,GFP response vs DMSO,[3],112%
same,"GFP response, % of DMSO",[4],109%
CCN1CC2(COC(=O)c3ccccc3N)CCC(OC)C34C5CC6C(OC)CC(O)(C5C6OC)C(O)(C(OC)C23)C14 (centres undefined),response,[2],-0.45%
O=C1NC(=S)NC(=O)C1=Cc1ccc2c(c1)CCN2CCCCl,GFP response vs DMSO,[3],103%
same,"GFP response, % of DMSO",[4],87.8%
O=C1NC(=O)N(CCC2=CCCCC2)C(=O)/C1=C/c1cccs1,GFP response vs DMSO,[3],96.2%
same,"GFP response, % of DMSO",[4],84%
Cc1cc(C=C2C(=O)N(C)C(=S)N(C)C2=O)c(C)n1-c1ccncc1,GFP response vs DMSO,[3],113%
same,"GFP response, % of DMSO",[4],100%
CN1C(=O)C(=Cc2ccc(SC3CCCCC3)o2)C(=O)N(C)C1=O,GFP response vs DMSO,[3],98.8%
same,"GFP response, % of DMSO",[4],101%
O=C1NC(=O)N(CCc2ccc(F)cc2)C(=O)/C1=C/c1cccs1,GFP response vs DMSO,[3],94.4%
same,"GFP response, % of DMSO",[4],101%
O=C1NC(=O)N(CCc2ccc(F)cc2)C(=O)/C1=C/c1ccco1,GFP response vs DMSO,[3],94.4%
same,"GFP response, % of DMSO",[4],99.8%
O=C1NC(=O)N(c2ccccc2)C(=O)/C1=C/c1ccc(Sc2ccccc2)o1,GFP response vs DMSO,[3],108%
same,"GFP response, % of DMSO",[4],91.7%
